Experimental data: PubChem BioAssay (Tox21)
“And” between values parts separate entries of the source, which are not always exact repeats. Identical values can stand only once. Results filed as inconclusive are left out. Where a call stands in place of a potency, no number is given. The source made the active and inactive calls. Unless noted, calls follow the shape of the dose curve; as a rule, active = well fitted curve in the direction sought with a large enough effect in the repeat runs; inconclusive = weak or mixed curves; inactive = no such curve, though single readings can be large; an effect the other way counts as inactive or inconclusive.

Assays:
[1] = qHTS assay to identify small molecule agonists of the androgen receptor (AR) signaling pathway in the presence of an antagonist - cell viability counter screen (AID 1259379); also: nearly all actives have a fitted effect of over 25% in size; also: potency is read from the fitted curve at half-maximal effect
Method in brief: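 Cytotoxicity is assessed by CellTiter-Fluor in MDA-kb2 cells carrying an MMTV-driven luciferase reporter. Cells receive 3.0uM nilutamide plus compounds at 15 concentrations and incubate 16 hr at 37C without CO2 before fluorescence reading.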

[2] = qHTS assay to identify small molecule agonists of the estrogen receptor beta (ER-beta) signaling pathway - cell viability counter screen (AID 1259380); also: nearly all actives have a fitted effect of over 30% in size; also: potency is read from the fitted curve at half-maximal effect
Method in brief: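 Cytotoxicity is measured in parallel with the reporter screen: after 16 hr compound exposure at 37C and a 2 hr LiveBLAzer step, CellTiter-Glo is added to the same ER-beta-UAS-bla HEK293T wells and luminescence read after 30 min.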

[3] = biological target: Androgen receptor (Homo sapiens) (UniProt P10275); assay: qHTS assay to identify small molecule agonists of the androgen receptor (AR) signaling pathway in the presence of an antagonist (AID 1259381; calls by dose curve; also: nearly all actives have a fitted effect of over 15% in size)
Method in brief: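 Agonist-mode confirmation screen: human MDA-kb2 cells stably expressing luciferase under an MMTV promoter bearing AR and GR response elements, co-treated with 3.0uM nilutamide (final). Luminescence measured after 16hr compound incubation.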

[4] = qHTS assay to identify small molecule antagonists of the estrogen receptor beta (ER-beta) signaling pathway - cell viability counter screen (AID 1259382); also: nearly all actives have a fitted effect of over 55% in size; also: potency is read from the fitted curve at half-maximal effect
Method in brief: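 Cytotoxicity counter screen multiplexed with the beta-lactamase antagonist assay: GripTite HEK293T ER-beta-bla cells were treated 16 hr with test chemicals in the presence of 1nM 17-beta-estradiol, and viability was measured by CellTiter-Glo.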

[5] = qHTS assay to identify small molecule agonists of the estrogen receptor alpha (ER-alpha) signaling pathway in the presence of an antagonist - cell viability counter screen (AID 1259386);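 also: cells exposed to compounds for 22 h at 37 °C before the viability read; nearly all actives have a fitted effect of over 30% in size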; also: potency is read from the fitted curve at half-maximal effect
Method in brief: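 Cytotoxicity was measured in parallel with the ERE-luciferase agonist screen, in the same wells. The cells were VM7Luc4E2, which endogenously express ER-alpha, and treatment was with compounds plus 10.0nM ICI-182,780 for 22hr.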

[6] = biological target: Progesterone receptor (Homo sapiens) (UniProt P06401); assay: qHTS assay to identify small molecule agonists of the progesterone receptor (PR) signaling pathway (AID 1346784; calls by dose curve; also: nearly all actives have a fitted effect of over 30% in size)
Method in brief: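 Using charcoal-stripped serum (2%) to limit endogenous steroids, PR-UAS-bla HEK 293T cells received compounds for 16 hr at 37C after 6 hr plating; beta-lactamase FRET fluorescence was recorded following 2 hr substrate loading at room temperature.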

[7] = biological target: Progesterone receptor (Homo sapiens) (UniProt P06401); assay: qHTS assay to identify small molecule antagonists of the progesterone receptor (PR) signaling pathway (AID 1346795; active = well fitted inhibition curve with a large enough effect in the signal ratio in the repeat runs, not every such curve was filed as active; the % refers to the signal ratio; also: potency is read from the fitted curve at half-maximal effect)
Method in brief: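 Inhibition of R5020-induced (1 nM final) beta-lactamase reporter signal in PR-UAS-bla HEK293T cells was scored by FRET fluorescence after overnight (16 hr) compound treatment.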

[8] = qHTS assay to identify small molecule antagonists of the progesterone receptor (PR) signaling pathway - cell viability counter screen (AID 1346798); also: nearly all actives have a fitted effect of over 50% in size; also: potency is read from the fitted curve at half-maximal effect
Method in brief: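 ATP content as viability readout: CellTiter-Glo luminescence, 30 min room temperature, in PR-UAS-bla HEK293T cells after 16 hr compound/R5020 treatment at 37C and 5% CO2.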

[9] = qHTS assay to identify small molecule antagonists of the TGF-beta/Smad signaling pathway - cell viability counter screen (AID 1346824); also: nearly all actives have a fitted effect of over 50% in size
Method in brief: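 SBE-bla HEK 293T cells, incubated overnight, then compound plus 0.25 ng/mL TGF-beta1 (stock added) for 5 hr at 37 C. Viability was read in the same wells by CellTiter-Glo luminescence after 30 min at room temperature.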

[10] = qHTS assay to identify small molecule agonists of the TGF-beta/Smad signaling pathway - cell viability counter screen (AID 1346829); also: nearly all actives have a fitted effect of over 45% in size; also: potency is read from the fitted curve at half-maximal effect
Method in brief: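 CellTiter-Glo luminescence readout; SBE-bla HEK 293T cells, overnight plating, compound 5 hr at 37 C/5% CO2, then bla substrate 2 hr RT, then CellTiter-Glo 30 min RT.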

[11] = qHTS assay to identify small molecule agonists of the TGF-beta/Smad signaling pathway (AID 1346859; active = well fitted activation curve with a large enough effect in the signal ratio in the repeat runs, not every such curve was filed as active; the % refers to the signal ratio; also: series mostly up to about 77 µM)
Method in brief: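 Stable Smad binding element-beta-lactamase HEK 293T cells; 5 hr compound exposure at 37 C under 5% CO2; 2 hr room-temperature substrate step; fluorescence excited at 405 nm, collected at 460 nm and 530 nm.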

[12] = biological target: Thyrotropin-releasing hormone receptor (Homo sapiens) (UniProt P34981); assay: qHTS assay to identify small molecule antagonists of the thyrotropin-releasing hormone receptor (TRHR) signaling pathway (AID 1346877; active = well fitted inhibition curve with a large enough effect in the repeat runs, not every such curve was filed as active; also: series mostly up to about 51 µM)
Method in brief: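 Antagonism is measured as suppression of the calcium response to 1 nM TRH in TRHR-HEK293 cells that have been dye-loaded for 2 h at 37 °C after overnight plating. Each compound is tested at 15 concentrations in triplicate.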

[13] = biological target: Thyrotropin-releasing hormone receptor (Homo sapiens) (UniProt P34981); assay: qHTS assay to identify small molecule agonists of the thyrotropin-releasing hormone receptor (TRHR) signaling pathway (AID 1346891; calls by dose curve;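 also: HEK293 cells expressing TRHR with calcium dye readout; series mostly up to about 58 µM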)
Method in brief: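 In 1536-format, 1500 TRHR-Hek293 cells per well grew 18 h, took up calcium dye for 2 h at 37 °C, received compound, and were read kinetically; 15-point titrations, triplicates.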

[14] = Human pregnane X receptor (PXR) small molecule agonists, qHTS cell viability counter screen (AID 1346977); also: nearly all actives have a fitted effect of over 50% in size; also: potency is read from the fitted curve at half-maximal effect
Method in brief: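 Readout is CellTiter-Fluor fluorescence from PXR-Luc HepG2 cells. Plated cells rested 5hr, then were treated with compounds for 24hr at 37C and 5% CO2, with reagent present during the last hour.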

[15] = Caspase-3/7 induction in HepG2 cells by small molecules, qHTS assay (AID 1346978); also: nearly all actives have a fitted effect of over 15% in size; also: potency is read from the fitted curve at half-maximal effect
Method in brief: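 Wild-type HepG2 cells, 2,000/well, settled 5 hr at 37 C and 5% CO2, then compound-treated for 17 hr; caspase-3/7 activity read by luminescent Caspase-Glo 3/7 after 30 min at room temperature.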

[16] = biological target: Estrogen receptor (Homo sapiens) (UniProt P03372); assay: qHTS assay to identify small molecule agonists of the estrogen receptor alpha (ER-alpha) signaling pathway in the presence of an antagonist (AID 1259383; calls by dose curve; also: nearly all actives have a fitted effect of over 15% in size; also: potency is read from the fitted curve at half-maximal effect; as to activation: top concentration of the series differs between compounds)
Method in brief: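 Agonist-mode confirmation in the presence of the ER antagonist ICI-182,780 at 10.0nM final. Breast-derived VM7Luc4E2 reporter cells were exposed to compounds for 22hr, and ERE-driven luciferase was quantified by luminescence.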

[17] = qHTS assay to identify small molecule agonists or antagonists of the thyroid stimulating hormone receptor (TSHR) signaling pathway - wild type cell line counter screen (AID 1259384; calls by dose curve)
Method in brief: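 Wild-type Hek293 cells, 800/well, 18 h at 37C, then compound with Ro20-1724 for 30 min RT. cAMP by HTRF (cAMP-d2/anti-cAMP cryptate), 1 h RT, fluorescence read. 15 concentrations, triplicates.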

[18] = qHTS assay to identify small molecule agonists of the progesterone receptor (PR) signaling pathway - cell viability counter screen (AID 1346799; calls by dose curve; also: nearly all actives have a fitted effect of over 45% in size; also: potency is read from the fitted curve at half-maximal effect)
Method in brief: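 Cytotoxicity in PR-bla HEK293T cells: 16 h compound, 37C; CellTiter-Glo added post-FRET read; luminescence after 30 min RT.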

[19] = biological target: Thyrotropin receptor (Homo sapiens) (UniProt P16473); assay: qHTS assay to identify small molecule antagonists of the thyroid stimulating hormone receptor (TSHR) signaling pathway (AID 1259385; calls by dose curve; also: nearly all actives have a fitted effect of over 20% in size; also: potency is read from the fitted curve at half-maximal effect)
Method in brief: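 TSHR-HEK293 cells (800/well) plated 18 h, then compounds with Ro20-1724 and TSH at 1.5 ng/mL final, 30 min at room temperature. cAMP quantified by HTRF (cAMP-d2/anti-cAMP-cryptate, 1 h); 15 concentrations in triplicate.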

Thyrotropin receptor (Homo sapiens), sequence (P16473 whole entry, looked up): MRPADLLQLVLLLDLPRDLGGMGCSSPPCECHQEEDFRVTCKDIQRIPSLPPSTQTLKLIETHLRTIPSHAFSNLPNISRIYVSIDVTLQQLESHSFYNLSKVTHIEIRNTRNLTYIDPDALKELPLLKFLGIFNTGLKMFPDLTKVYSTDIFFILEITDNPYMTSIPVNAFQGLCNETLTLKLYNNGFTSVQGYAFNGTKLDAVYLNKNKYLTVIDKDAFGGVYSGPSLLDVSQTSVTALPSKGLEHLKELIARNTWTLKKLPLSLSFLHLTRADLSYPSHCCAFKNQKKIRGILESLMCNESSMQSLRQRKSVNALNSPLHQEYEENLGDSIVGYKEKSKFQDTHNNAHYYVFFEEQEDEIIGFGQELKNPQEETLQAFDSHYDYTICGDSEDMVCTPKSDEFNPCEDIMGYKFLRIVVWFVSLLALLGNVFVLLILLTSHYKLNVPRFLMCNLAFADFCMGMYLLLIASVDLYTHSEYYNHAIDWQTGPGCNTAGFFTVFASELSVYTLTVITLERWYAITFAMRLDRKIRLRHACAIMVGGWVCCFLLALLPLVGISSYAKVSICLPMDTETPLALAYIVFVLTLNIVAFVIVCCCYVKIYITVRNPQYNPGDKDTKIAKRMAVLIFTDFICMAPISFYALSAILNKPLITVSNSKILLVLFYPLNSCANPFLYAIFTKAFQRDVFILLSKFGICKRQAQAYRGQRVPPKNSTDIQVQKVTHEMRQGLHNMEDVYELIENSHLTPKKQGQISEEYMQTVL
Progesterone receptor (Homo sapiens), sequence (P06401 whole entry, looked up): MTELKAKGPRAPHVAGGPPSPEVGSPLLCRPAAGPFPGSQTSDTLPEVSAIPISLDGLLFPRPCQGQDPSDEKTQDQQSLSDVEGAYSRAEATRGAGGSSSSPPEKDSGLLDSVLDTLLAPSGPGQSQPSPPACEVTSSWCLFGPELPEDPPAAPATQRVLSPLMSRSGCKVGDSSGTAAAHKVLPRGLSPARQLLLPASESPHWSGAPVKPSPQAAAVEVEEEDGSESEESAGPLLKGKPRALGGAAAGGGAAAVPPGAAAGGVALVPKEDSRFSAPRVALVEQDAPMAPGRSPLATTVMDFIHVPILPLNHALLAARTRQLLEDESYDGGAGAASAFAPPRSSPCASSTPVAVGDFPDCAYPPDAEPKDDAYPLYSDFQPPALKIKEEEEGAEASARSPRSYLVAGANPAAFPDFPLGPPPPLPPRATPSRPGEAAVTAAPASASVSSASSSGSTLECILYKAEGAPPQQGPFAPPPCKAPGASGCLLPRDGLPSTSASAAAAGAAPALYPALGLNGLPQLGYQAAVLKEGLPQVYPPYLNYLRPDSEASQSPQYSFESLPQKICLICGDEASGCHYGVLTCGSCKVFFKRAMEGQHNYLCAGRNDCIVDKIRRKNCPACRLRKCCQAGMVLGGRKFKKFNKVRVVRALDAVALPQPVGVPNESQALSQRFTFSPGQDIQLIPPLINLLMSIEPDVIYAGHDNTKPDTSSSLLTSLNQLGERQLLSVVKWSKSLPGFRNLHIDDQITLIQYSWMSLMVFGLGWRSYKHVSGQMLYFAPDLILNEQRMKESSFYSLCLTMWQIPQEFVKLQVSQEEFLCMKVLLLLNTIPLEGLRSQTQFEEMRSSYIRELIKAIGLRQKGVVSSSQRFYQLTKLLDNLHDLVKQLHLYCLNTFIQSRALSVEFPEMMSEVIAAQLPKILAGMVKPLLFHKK
Estrogen receptor (Homo sapiens), sequence (P03372 whole entry, looked up): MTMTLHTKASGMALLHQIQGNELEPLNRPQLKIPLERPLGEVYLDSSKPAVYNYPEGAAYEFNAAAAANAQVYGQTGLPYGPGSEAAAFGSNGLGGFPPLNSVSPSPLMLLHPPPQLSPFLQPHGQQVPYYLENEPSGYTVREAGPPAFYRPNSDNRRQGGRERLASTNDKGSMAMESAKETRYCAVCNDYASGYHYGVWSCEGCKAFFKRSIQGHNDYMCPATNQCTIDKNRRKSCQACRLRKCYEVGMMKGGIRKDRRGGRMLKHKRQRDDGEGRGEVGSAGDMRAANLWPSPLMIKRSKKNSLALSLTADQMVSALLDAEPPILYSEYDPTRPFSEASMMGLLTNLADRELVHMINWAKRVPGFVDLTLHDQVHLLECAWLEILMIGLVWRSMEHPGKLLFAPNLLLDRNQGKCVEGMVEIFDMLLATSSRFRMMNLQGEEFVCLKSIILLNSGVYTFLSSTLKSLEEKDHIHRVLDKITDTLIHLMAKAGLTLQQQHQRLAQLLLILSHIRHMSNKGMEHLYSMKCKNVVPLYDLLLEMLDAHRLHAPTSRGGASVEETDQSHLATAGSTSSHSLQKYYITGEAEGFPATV
Thyrotropin-releasing hormone receptor (Homo sapiens), sequence (P34981 whole entry, looked up): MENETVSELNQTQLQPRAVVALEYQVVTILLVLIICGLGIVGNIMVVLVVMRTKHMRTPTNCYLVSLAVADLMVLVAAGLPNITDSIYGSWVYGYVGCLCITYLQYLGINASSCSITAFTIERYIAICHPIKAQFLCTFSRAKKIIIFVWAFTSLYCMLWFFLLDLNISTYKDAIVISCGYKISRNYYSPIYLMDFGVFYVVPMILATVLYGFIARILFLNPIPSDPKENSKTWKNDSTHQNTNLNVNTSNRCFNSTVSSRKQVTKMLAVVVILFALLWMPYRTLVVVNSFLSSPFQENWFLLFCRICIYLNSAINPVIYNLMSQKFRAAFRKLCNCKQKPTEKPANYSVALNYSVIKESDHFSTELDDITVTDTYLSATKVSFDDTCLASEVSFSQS
Androgen receptor (Homo sapiens), sequence (P10275 whole entry, looked up): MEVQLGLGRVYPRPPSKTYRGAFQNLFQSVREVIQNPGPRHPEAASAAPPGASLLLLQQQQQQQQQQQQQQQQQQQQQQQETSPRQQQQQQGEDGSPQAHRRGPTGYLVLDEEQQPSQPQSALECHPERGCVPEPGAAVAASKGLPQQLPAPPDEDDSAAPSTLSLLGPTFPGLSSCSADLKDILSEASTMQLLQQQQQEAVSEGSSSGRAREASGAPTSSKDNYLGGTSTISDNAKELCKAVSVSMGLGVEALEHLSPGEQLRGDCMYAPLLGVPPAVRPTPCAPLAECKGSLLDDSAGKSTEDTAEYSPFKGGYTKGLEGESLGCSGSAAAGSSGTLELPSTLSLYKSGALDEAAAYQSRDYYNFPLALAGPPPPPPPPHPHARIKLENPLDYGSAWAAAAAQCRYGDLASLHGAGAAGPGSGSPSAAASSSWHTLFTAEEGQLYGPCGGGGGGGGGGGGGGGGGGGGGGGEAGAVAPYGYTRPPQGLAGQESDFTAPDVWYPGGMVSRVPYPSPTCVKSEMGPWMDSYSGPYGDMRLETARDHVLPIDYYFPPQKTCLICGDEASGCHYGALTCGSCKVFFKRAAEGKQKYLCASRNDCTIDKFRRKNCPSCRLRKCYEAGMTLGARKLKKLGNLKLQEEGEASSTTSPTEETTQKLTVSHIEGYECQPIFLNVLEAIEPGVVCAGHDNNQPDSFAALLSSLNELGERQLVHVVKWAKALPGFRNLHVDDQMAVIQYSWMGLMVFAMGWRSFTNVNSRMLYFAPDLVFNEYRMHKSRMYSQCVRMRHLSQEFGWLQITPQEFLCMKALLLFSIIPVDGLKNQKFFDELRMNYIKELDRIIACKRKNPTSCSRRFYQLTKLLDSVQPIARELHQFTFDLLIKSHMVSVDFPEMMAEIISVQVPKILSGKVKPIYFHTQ

Row | Structure (SMILES) | Potency [1] | Potency [2] | Potency [3] | Potency [4] | Potency [5] | Potency [6] | Potency [7] | Potency [8] | Potency [9] | Potency [10] | outcome [11] | Potency [12] | Potency [13] | Potency [14] | Potency [15] | Potency [16] | outcome [17] | Potency [18] | Potency [19]
1 | Cc1cc(N=Nc2ccccc2C)ccc1N | 30.6 µM (active) and 34.4 µM (active) | 27.3 µM (active) | inactive | 54.5 µM (active) | 27.3 µM (active) | inactive | 12.2 µM (active) | inactive | inactive | inactive | inactive | inactive | inactive | 4.47 µM (active) and 6.86 µM (active) | 1.37 µM (active) and 969 nM (active) | – | – | – | –
2 | ClC1=C(Cl)C2(Cl)C3C(Cl)C=CC3C1(Cl)C2(Cl)Cl (stereo not given) | inactive | 61.4 µM (active) | – | inactive | inactive | inactive | – | inactive | inactive | – | inactive | – | – | – | inactive | inactive | inactive | inactive | –
3 | CC(=O)Nc1ccc2c(c1)Cc1ccccc1-2 | inactive | inactive | – | inactive | inactive | inactive | – | inactive | inactive | inactive | inactive | inactive | inactive | inactive | inactive | 8.77 µM (active) | inactive | – | inactive
4 | FC(Cl)(Cl)Cl | inactive | inactive | inactive | inactive | inactive | inactive | inactive | – | – | inactive | inactive | inactive | inactive | inactive | inactive | – | inactive | inactive | inactive
5 | COP(=S)(OC)Oc1cc(Cl)c(Br)cc1Cl | inactive | inactive | inactive | – | inactive | inactive | – | – | inactive | inactive | inactive | inactive | inactive | – | inactive | inactive | inactive | – | –
6 | O=C(CCl)Nc1ccccc1 | 61.1 µM (active) | inactive | – | inactive | 68.6 µM (active) | inactive | – | 19.3 µM (active) | inactive | inactive | inactive | inactive | inactive | 61.1 µM (active) | inactive | inactive | inactive | inactive | inactive
7 | ClC1=C(Cl)C2(Cl)C3C(Cl)C(Cl)CC3C1(Cl)C2(Cl)Cl (stereo not given) | inactive | 43.1 µM (active) and 61.1 µM (active) | inactive | – | – | inactive | 4.31 µM (active) and 21.7 µM (active) | – | – | 48.8 µM (active) | inactive | inactive | inactive | – | – | inactive | – | 48.4 µM (active) and 61.1 µM (active) | –
8 | CC(C)CC(C)(c1ccc(O)cc1)c1ccc(O)cc1 | inactive | 68.7 µM (active) and 61.1 µM (active) | – | 54.6 µM (active) and 68.6 µM (active) | inactive | – | 6.11 µM (active) | – | inactive | inactive | inactive | – | inactive | 50.1 µM (active) | – | – | inactive | – | inactive
9 | ClCc1ccccc1CCl | 61.1 µM (active) | inactive | – | inactive | inactive | – | inactive | inactive | inactive | inactive | inactive | inactive | inactive | inactive | inactive | inactive | – | inactive | inactive
10 | CC(=O)C(Cl)(Cl)Cl | 20.9 µM (active) | inactive | – | inactive | 18.7 µM (active) | – | – | inactive | inactive | inactive | inactive | inactive | inactive | 8.34 µM (active) | inactive | inactive | – | – | –
11 | N#CCCO | inactive | inactive | – | inactive | inactive | inactive | inactive | inactive | inactive | inactive | inactive | inactive | inactive | inactive | inactive | inactive | – | inactive | –
12 | Clc1ccc(Oc2ccccc2)cc1 | inactive | inactive | – | inactive | inactive | – | inactive | inactive | inactive | inactive | inactive | inactive | inactive | inactive | inactive | inactive | – | inactive | –
13 | CCOC(=O)CC(=O)CCl | 61.1 µM (active) | inactive | – | inactive | inactive | – | inactive | – | inactive | inactive | inactive | – | – | inactive | inactive | inactive | – | inactive | –
14 | CCC[CH2][Sn]([CH2]CCC)([CH2]CCC)[O]C(=O)c1ccccc1 | 1.72 µM (active) | 1.54 µM (active) | – | 1.93 µM (active) | 10.9 µM (active) | – | – | 2.17 µM (active) | – | 2.45 µM (active) | – | – | – | 1.22 µM (active) | 3.06 µM (active) | inactive | – | 2.43 µM (active) | 17.2 µM (active)
